The record followed here is PubChem BioAssay (Tox21).

Assay [1] is described as follows: A CellTox Green Cytotoxicity Assay to monitor cytotoxicity in HEK293 cells - 32 hour (AID 1224881). Also: nearly all actives have a fitted effect of over 40% in size. In short, it runs like this:
(§1)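 Cells (HEK293, 600/well) and dye reagent are dispensed together. After 5 h at 37 C, 23 nL compound is pinned in. Plates stay at 37 C for 40 h with fluorescence read at 0h, 8h, 16h, 24h, 32h and 40h.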

Assay [2] is described as follows: A CellTox Green Cytotoxicity Assay to monitor cytotoxicity in HepG2 cells - 0 hour (AID 1224882). Also: nearly all actives have a fitted effect of over 35% in size. In a few lines:
(§2)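 Cells and non-lytic dye reagent are dispensed together (600 HepG2 cells/well) and incubated 5 h before DMSO compound transfer. Kinetic fluorescence is then recorded in the same wells during 40 h at 37 C.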

A short description of assay [3]: A CellTox Green Cytotoxicity Assay to monitor cytotoxicity in HepG2 cells - 32 hour (AID 1224883). Also: nearly all actives have a fitted effect of over 50% in size. In a few lines: as §2
Assay [4] can be described thus: A CellTox Green Cytotoxicity Assay to monitor cytotoxicity in HEK293 cells - 8 hour (AID 1224884). Also: nearly all actives have a fitted effect of over 35% in size. In short, it runs like this: as §1
Assay [5] in a line: qHTS RealTime-Glo MT Cell Viability Assay in HepG2 cells - 16 hour (AID 1224885). Also: nearly all actives have a fitted effect of over 50% in size. In short, it runs like this:
(§3)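 Tox21 10K library screened in qHTS format on HepG2 cells carrying RealTime-Glo reagents. Compounds were added after a 5 h preincubation, and the luminescent signal from continuous culture was measured repeatedly during 40 h treatment.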

A short description of assay [6]: qHTS RealTime-Glo MT Cell Viability Assay in HEK293 cells - 24 hour (AID 1224886). Also: top concentration of the series differs between compounds; nearly all actives have a fitted effect of over 50% in size. In short, it runs like this: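 Luminescence generated by NanoLuc from substrate produced by living HEK293 cells served as the viability signal. Each value reflects the reading at its stated time point during continuous 40 h compound exposure at 37 C.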
Assay [7] in a line: qHTS RealTime-Glo MT Cell Viability Assay in HEK293 cells - 8 hour (AID 1224887). Also: top concentration of the series differs between compounds; nearly all actives have a fitted effect of over 50% in size. In a few lines: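 Real-time viability in HEK293: signal arises when living cells convert a prosubstrate for NanoLuc in the medium, so luminescence tracks viable cell number. Compound (23 nL, DMSO) added 5 h post-seeding; kinetic reads at 0–40 h, 37 C.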
For orientation: In qHTS, concentration-response curves come from the screen itself.

Assay [8] can be described thus: qHTS RealTime-Glo MT Cell Viability Assay in HepG2 cells - 0 hour (AID 1224889). Also: nearly all actives have a fitted effect of over 50% in size. In a few lines: as §3
Assay [9] in a line: A CellTox Green Cytotoxicity Assay to monitor cytotoxicity in HepG2 cells - 8 hour (AID 1224890). Also: nearly all actives have a fitted effect of over 45% in size. In a few lines:
as §2

A short description of assay [10]: qHTS assay to identify small molecule antagonists of the estrogen receptor alpha (ER-alpha) signaling pathway using the BG1 cell line in the presence of 0.1 nM 17-beta-estradiol - cell viability counter screen (AID 1259241). Also: nearly all actives have a fitted effect of over 40% in size. In a few lines: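 The cell line endogenously expresses full-length ER-alpha and carries four EREs driving luciferase. Cells are cultured 5 days hormone-free, treated 22 hr with compounds and 0.1 nM estradiol, then viability is read by fluorescence.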

Assay [11] is described as follows: qHTS assay to identify small molecule antagonists of the androgen receptor (AR) signaling pathway using the MDA cell line in the presence of 0.5 nM R1881 - cell viability counter screen (AID 1259242). Also: nearly all actives have a fitted effect of over 45% in size. In a few lines:
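Steps: plate MDA-kb2 cells, rest 5 hr at 37C without CO2; pin in compounds in DMSO; add R1881 to 0.5 nM final; incubate 16 hr; add CellTiter-Fluor, 30 min; read fluorescence.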

The target in assay [12] is Estrogen receptor (Homo sapiens) (UniProt P03372). The assay is described as follows: qHTS assay to identify small molecule antagonists of the estrogen receptor alpha (ER-alpha) signaling pathway using the BG1 cell line in the presence of 0.1 nM 17-beta-estradiol (AID 1259244). Also: nearly all actives have a fitted effect of over 50% in size. Also: potency is read from the fitted curve at half-maximal effect. In a few lines:
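Antagonist mode: compounds in DMSO are pinned onto VM7Luc4E2 reporter cells, 0.1 nM final 17beta-estradiol is added, and after 22 h at 37C luciferase luminescence is measured with ONE-Glo.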

A short description of assay [13]: qHTS assay to identify small molecule HDAC inhibitors (AID 1259364). Also: potency is read from the fitted curve at half-maximal effect.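 Also: wild-type HCT-116 cells with endogenous class I/II HDAC activity; nearly all actives have a fitted effect of over 45% in size.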 In short, it runs like this: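 Cells (HCT-116, wild type) are seeded at 1,500 per well, incubated overnight, treated with compound in DMSO for 2 hr, then developed with HDAC-Glo I/II reagent for 30 min at room temperature.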
Assay [14] in a line: qHTS assay to identify small molecule HDAC inhibitors - cell viability counter screen (AID 1259365). In short, it runs like this: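 Viability readout: CellTiter-Glo luminescence. Wild-type HCT-116 cells, 2hr compound treatment following overnight attachment at 37 C.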
Assay [15] in a line: qHTS assay to identify small molecule agonists of the sonic hedgehog signaling (Shh) pathway - cell viability counter screen (AID 1259366). Also: nearly all actives have a fitted effect of over 50% in size. In short, it runs like this: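 Viability measured fluorometrically (CellTiter-Fluor, 1hr, 37C) in 3T3 Gli1-Luc reporter cells after 23hr compound exposure within a 24hr incubation at 37C/5% CO2.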
A short description of assay [16]: qHTS assay to identify small molecule antagonists of the sonic hedgehog signaling (Shh) pathway - cell viability counter screen (AID 1259367). Also: nearly all actives have a fitted effect of over 55% in size. In a few lines: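 Viability was read by CellTiter-Fluor fluorescence in the same wells, reagent added 23 hr into compound treatment and incubated 1 hr at 37C. The 3T3 Gli1-Luc reporter cells (2,000/well) received conditioned medium after compound and ran 24 hr.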

Assay [17] in a line: qHTS assay to identify small molecule agonists of the sonic hedgehog signaling (Shh) pathway (AID 1259368; calls by dose curve;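 also: NIH/3T3-derived 3T3Gli1-Luc cells carrying a stable Gli1-driven firefly luciferase reporter; series mostly up to about 92 µM; nearly all actives have a fitted effect of over 15% in size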). In short, it runs like this:
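Cells of a mouse NIH/3T3 clone stably expressing luciferase under the Gli1 transcriptional response element are exposed to test chemicals for 24 hr at 37 C. Pathway activation is detected as a rise in luminescence.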

Assay [18] is described as follows: A CellTox Green Cytotoxicity Assay to monitor cytotoxicity in HEK293 cells - 16 hour (AID 1224888). Also: nearly all actives have a fitted effect of over 35% in size. In a few lines:
as §1

For assay [19], the target named is Androgen receptor (Homo sapiens) (UniProt P10275). In words: qHTS assay to identify small molecule antagonists of the androgen receptor (AR) signaling pathway using the MDA cell line in the presence of 0.5 nM R1881 (AID 1259243). Also: nearly all actives have a fitted effect of over 50% in size. Also: potency is read from the fitted curve at half-maximal effect. In short, it runs like this: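 Stably transfected MDA-kb2 cells express luciferase from an MMTV promoter bearing both AR and GR response elements. Compounds plus 0.5 nM R1881 (final) were incubated 16 hr at 37C without CO2, then luminescence measured.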
Androgen receptor (Homo sapiens), sequence (P10275 whole entry, looked up): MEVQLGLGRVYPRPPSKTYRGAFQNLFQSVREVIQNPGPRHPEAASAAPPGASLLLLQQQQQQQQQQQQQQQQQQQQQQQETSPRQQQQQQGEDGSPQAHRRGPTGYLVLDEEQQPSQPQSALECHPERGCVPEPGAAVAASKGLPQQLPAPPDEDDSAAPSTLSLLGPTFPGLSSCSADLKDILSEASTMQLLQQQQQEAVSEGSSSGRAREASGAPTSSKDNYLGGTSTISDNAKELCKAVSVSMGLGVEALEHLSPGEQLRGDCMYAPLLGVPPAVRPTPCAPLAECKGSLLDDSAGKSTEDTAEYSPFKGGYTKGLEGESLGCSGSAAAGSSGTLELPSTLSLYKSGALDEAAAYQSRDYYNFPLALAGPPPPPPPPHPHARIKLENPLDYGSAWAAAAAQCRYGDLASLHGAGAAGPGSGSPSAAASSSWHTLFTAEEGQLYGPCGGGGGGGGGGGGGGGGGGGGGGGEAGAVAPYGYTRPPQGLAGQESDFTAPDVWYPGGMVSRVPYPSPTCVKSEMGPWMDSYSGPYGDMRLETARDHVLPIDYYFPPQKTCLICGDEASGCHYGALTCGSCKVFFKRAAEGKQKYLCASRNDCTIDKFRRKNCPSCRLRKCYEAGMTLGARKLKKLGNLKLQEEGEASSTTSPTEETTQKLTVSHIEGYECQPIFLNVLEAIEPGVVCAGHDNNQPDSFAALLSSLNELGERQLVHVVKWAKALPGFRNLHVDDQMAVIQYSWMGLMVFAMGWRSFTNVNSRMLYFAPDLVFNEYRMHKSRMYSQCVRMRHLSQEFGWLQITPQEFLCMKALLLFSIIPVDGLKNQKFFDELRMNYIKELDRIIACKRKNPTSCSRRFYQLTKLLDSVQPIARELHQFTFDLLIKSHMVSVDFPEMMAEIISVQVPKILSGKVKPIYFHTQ

Assay [20] in a line: qHTS assay to identify small molecule phospholipidosis (PLD) inducers (AID 1259344; active = well fitted curve in the direction sought with a large enough effect; an effect the other way counts as inactive or inconclusive). In short, it runs like this: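 Phospholipid accumulation was scored by imaging: fixed, Hoechst-counterstained HepG2 cells stained with LipidTOX Red after 24 h compound exposure at 37 C. Read-outs were pit count and pit intensity per well or per cell, with amiodarone and DMSO controls.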

Molecules are shown by their SMILES. A number with no mark means an inactive call. Results filed as inconclusive are left out. Activity calls are given as the source filed them. Unless noted, calls follow the shape of the dose curve; as a rule, active = well fitted curve in the direction sought with a large enough effect in the repeat runs; inconclusive = weak or mixed curves; inactive = no such curve, though single readings can be large; an effect the other way counts as inactive or inconclusive.

Estrogen receptor (Homo sapiens), sequence (P03372 whole entry, looked up): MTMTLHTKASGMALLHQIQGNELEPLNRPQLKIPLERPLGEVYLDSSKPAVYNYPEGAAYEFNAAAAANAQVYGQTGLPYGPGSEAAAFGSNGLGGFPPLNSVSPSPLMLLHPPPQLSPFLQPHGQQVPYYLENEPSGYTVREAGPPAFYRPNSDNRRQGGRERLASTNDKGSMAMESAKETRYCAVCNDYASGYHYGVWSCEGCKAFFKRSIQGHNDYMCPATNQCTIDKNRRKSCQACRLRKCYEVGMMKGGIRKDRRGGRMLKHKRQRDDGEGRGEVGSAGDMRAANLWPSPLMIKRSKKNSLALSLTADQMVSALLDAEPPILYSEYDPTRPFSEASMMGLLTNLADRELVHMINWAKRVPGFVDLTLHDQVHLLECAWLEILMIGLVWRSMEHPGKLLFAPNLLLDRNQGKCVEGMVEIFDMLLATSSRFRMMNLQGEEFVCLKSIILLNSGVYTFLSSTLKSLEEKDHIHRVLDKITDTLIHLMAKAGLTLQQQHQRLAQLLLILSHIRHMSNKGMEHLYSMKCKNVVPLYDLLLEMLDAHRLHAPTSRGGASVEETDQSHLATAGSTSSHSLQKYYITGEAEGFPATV

On to `CCN(CC)CCOC(=O)C(O)(c1ccccc1)c1ccccc1`, for which the Potency result in assay [1], in assay [3], in assay [4], in assay [5], in assay [6] and in assay [7] was “inactive” each time. In addition, the Potency result in assay [9], in assay [11], in assay [12], in assay [13], in assay [15] and in assay [16] was “inactive” each time. Also, the outcome in assay [2], in assay [8], in assay [10], in assay [14] and in assay [17] was inactive.
As for `N#CN`, the Potency entry in assay [1], in [3], in assay [4], in assay [5], in assay [6] and in [7] was “inactive” in each case. In addition, the Potency entry in [18], in [9], in assay [11], in [12], in assay [13] and in assay [15] was “inactive” each time. The Potency entry in assay [16] was “inactive”. Moreover, the call in assay [2], in assay [8], in [10], in assay [14] and in [17] was inactive.
On to `CCOP(=O)(CN(CCO)CCO)OCC`, for which the Potency result in assay [1], in assay [3], in [4], in assay [5], in assay [6] and in assay [7] was “inactive” in each case. The Potency entry in assay [18], in assay [9], in [11], in [12], in [13] and in assay [15] was “inactive” throughout. For the same compound, the Potency result in [16] was “inactive”. Also, the compound was classed as inactive in [2], in [8], in assay [10], in assay [14] and in assay [17].
In the case of `CCOC1Oc2ccc(OS(C)(=O)=O)cc2C1(C)C` (stereo unspecified), the Potency result in [1], in assay [3], in [4], in assay [5], in assay [7] and in assay [18] was “inactive” each time. The Potency result in assay [9], in [11], in assay [15] and in assay [16] was “inactive” in each case. The outcome in assay [2], in assay [8], in assay [10], in assay [14] and in [17] was inactive. The Potency in assay [19] is 60.6 µM (active); in assay [12], 54 µM (active).
As for `O=C/C=C/c1ccco1`, the Potency entry in assay [1], in assay [3], in assay [4], in assay [5], in assay [6] and in assay [18] was “inactive” each time. Further, the Potency result in assay [9], in assay [11], in assay [19], in assay [12], in assay [13] and in assay [15] was “inactive” in each case. In assay [16], the Potency result was “inactive”. Also, the call in assay [2], in [8], in [10], in [14] and in assay [17] was inactive.
Consider `CNC(=O)NC(O)C(Cl)(Cl)Cl` (stereo unspecified), for which the Potency entry in assay [1], in assay [3], in assay [4], in [5], in assay [6] and in assay [18] was “inactive” in each case. In addition, the Potency result in assay [11], in assay [19], in [12], in [20], in [13] and in assay [15] was “inactive” in each case. For the same compound, in assay [16], the Potency entry is “inactive”. Also, the compound was classed as inactive in [2], in [8], in assay [10] and in [14].
For the compound `CON(C)C(=O)Nc1ccc(Br)c(Cl)c1`, the Potency entry in assay [1], in assay [3], in assay [4], in assay [5], in assay [7] and in [18] was “inactive” each time. For the same compound, the Potency entry in [9], in [11], in [15] and in [16] was “inactive” each time. The call in assay [2], in assay [8], in assay [10], in assay [14] and in assay [17] was inactive. Further, in assay [13], the Potency is 27.3 µM (active).
Regarding `CC[C@H](O)C(C[C@H](C)N(C)C)(c1ccccc1)c1ccccc1`, the Potency entry in [1], in assay [3], in [4], in assay [5], in assay [7] and in assay [18] was “inactive” throughout. Besides, the Potency entry in assay [9], in assay [11], in assay [12] and in [13] was “inactive” throughout. Also, the call in assay [2], in [8], in [10] and in [14] was inactive.
On to `O=C(Cl)C(Cl)Cl`, for which the Potency result in assay [1], in assay [3], in assay [4], in assay [5], in assay [6] and in [9] was “inactive” each time. Further, the Potency result in [11], in assay [12], in assay [13], in assay [15] and in assay [16] was “inactive” in each case. The compound was called inactive in assay [2], in [8], in [10], in [14] and in [17].
Regarding `COc1cc(CCN)cc(OC)c1OC`, the Potency result in assay [1], in assay [3], in [4], in assay [6], in [7] and in assay [18] was “inactive” in each case. Further, the Potency entry in assay [9], in assay [11], in [12], in assay [20], in [13] and in [15] was “inactive” each time. Also, in [16], the Potency entry is “inactive”. Also, the outcome in [2], in assay [8], in assay [10], in [14] and in assay [17] was inactive.
Regarding `COc1ccccc1OC`, the Potency result in assay [1], in assay [3], in assay [4], in assay [5], in [6] and in assay [18] was “inactive” in each case. In addition, the Potency entry in assay [9], in assay [11], in assay [12], in assay [13], in [15] and in [16] was “inactive” throughout. The call in assay [2], in [8], in assay [10], in assay [14] and in assay [17] was inactive.
In the case of `O=C(CCl)NCO`, the Potency result in assay [1], in assay [3], in assay [4], in [5], in [6] and in assay [18] was “inactive” each time. The Potency result in [9], in assay [11], in assay [12], in assay [13], in assay [15] and in assay [16] was “inactive” each time. The result in assay [2], in [8], in assay [10], in assay [14] and in assay [17] was inactive.
Take `CCCOC(=O)c1cncn1C(C)c1ccccc1` (stereo unspecified): the Potency entry in [1], in [3], in assay [4], in assay [5], in [6] and in assay [18] was “inactive” in each case. In addition, the Potency result in [9], in [11], in [19], in [12], in assay [13] and in [15] was “inactive” each time. Also, in assay [16], the Potency result is “inactive”. Moreover, the result in [2], in assay [8], in assay [10], in assay [14] and in assay [17] was inactive.
